In the library only some 2.9% were active in any assay of this set; here they are far more common.
Fam108B inh: counter-screen for RBBP9 inhibitors: inhibitors of mouse Fam108B | recombinant Fam108B, FP-Rh probe fluorescence polarization | inhibition, % at 9.51 µM | actives 0.33% (n = 300,000) | AID 1947;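 active = inhibition above the screen mean inhibition plus 3 SD, computed separately per campaign, cut at about 18% in these data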;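 note: inhibitors lower polarization as less probe binds the enzyme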
pPAFAH inh: inhibitors of human plasma PAF acetylhydrolase (pPAFAH); actives 1.5% (n = 330,000); AID 463082; Q13093; recombinant pPAFAH, FP-rhodamine probe fluorescence polarization; inhibition, % at 3.39 µM;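 active = inhibition above the mean inhibition across the screen plus 3 SD, cut at about 25% in these data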;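 note: inhibitors block binding of the rhodamine activity-based probe so polarization drops; 0% = enzyme with DMSO and 100% = wells lacking pPAFAH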
PAFAH1B2 inh: PAFAH1B2 (human) inhibition; recombinant PAFAH1B2, FP-rhodamine activity probe, fluorescence polarization; inhibition, % at 3.39 µM; actives 1.2% (n = 340,000); AID 492953;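 active = inhibition above the mean of all tested compounds plus 3 SD, cut at about 24% in these data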;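 note: 0% = enzyme with DMSO and 100% = wells lacking PAFAH1B2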
Target sequence (P68402 whole entry, looked up): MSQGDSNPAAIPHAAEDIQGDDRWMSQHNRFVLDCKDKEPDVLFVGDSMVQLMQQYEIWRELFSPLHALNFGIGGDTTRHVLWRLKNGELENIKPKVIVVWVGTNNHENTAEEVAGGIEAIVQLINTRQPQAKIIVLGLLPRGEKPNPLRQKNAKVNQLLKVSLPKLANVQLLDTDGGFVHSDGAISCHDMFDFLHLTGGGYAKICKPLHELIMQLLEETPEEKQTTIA
PAFAH1B3 FP inh: inhibitors of human PAFAH1B3; inhibition, % at 3.39 µM; Q15102; recombinant PAFAH1B3, FP-rhodamine probe, fluorescence polarization; actives 0.28% (n = 340,000);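 active = inhibition above the screen-wide average of all tested compounds plus 3 SD, cut at about 25% in these data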;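 note: 0% = enzyme with DMSO only and 100% = wells lacking PAFAH1B3 protein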
Target sequence (Q15102 whole entry, looked up): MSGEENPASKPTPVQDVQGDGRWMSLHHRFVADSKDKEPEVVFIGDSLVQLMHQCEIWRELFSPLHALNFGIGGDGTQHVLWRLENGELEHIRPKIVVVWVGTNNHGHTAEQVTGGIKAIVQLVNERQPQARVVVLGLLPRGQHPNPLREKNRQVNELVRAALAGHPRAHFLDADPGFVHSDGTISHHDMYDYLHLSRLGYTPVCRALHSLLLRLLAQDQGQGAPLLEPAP
PAFAH2 FP inh: inhibitors of human PAFAH2; actives 0.99% (n = 340,000); Q99487; recombinant PAFAH2, FP-rhodamine activity probe, fluorescence polarization; inhibition, % at 3.39 µM;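 active = inhibition above the mean over all tested compounds plus 3 SD, cut at about 30% in these data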;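 note: inhibitors block probe labeling of enzyme so polarization drops; 0% = enzyme with DMSO and 100% = wells lacking PAFAH2 protein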
PME-1 primary: PME-1 (human) inhibition; inhibition, % at 5.9 µM; actives 0.53% (n = 320,000); recombinant PME-1, FP-Rh probe fluorescence polarization; Q9Y570;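 active = inhibition above the campaign mean of all compounds plus 3 SD, cut at about 26% in these data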;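 note: competitive labeling of PME-1 active site by serine hydrolase directed probe; 0% = PME-1 with DMSO and 100% = wells lacking PME-1 enzyme; inhibitors block probe labeling so polarization falls and inhibition rises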
pPAFAH FP conf: pPAFAH (human) inhibition, confirmed; inhibition, % at 3.39 µM; actives 72% (n = 2,300); recombinant pPAFAH, FP-Rh probe fluorescence polarization; AID 463230; shares compounds with pPAFAH inh;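 active = mean inhibition of the triplicate above the hit cutoff set for the earlier primary screen, cut at about 25% in these data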;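 note: 0% = enzyme with DMSO and 100% = wells lacking pPAFAH enzyme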
An asterisk follows results filed as active; . = not tested or not shown.

SMILES	Fam108B inh	pPAFAH inh	PAFAH1B2 inh	PAFAH1B3 FP inh	PAFAH2 FP inh	PME-1 primary	pPAFAH FP conf
CN(C)/C=C/C(=O)/C=C/c1ccc(Cl)cc1Cl	-1.8	37.6*	4.9	4.2	9.0	3.0	4.0
CCN(CC(=O)Nc1ccc(OC)cc1)C(=O)Cc1cccs1	-2.4	22.5	-5.4	10.2	7.5	-5.7	.
Cc1cccc(C)c1-n1cccc1/C=C1\SC(=S)N(c2cccc(C(=O)O)c2)C1=O	-10.6	50.2*	0.2	-5.2	-11.6	-10.2	50.9*
COc1ccc(/C=C/C(=O)OCC(=O)Nc2ccc(S(N)(=O)=O)cc2)cc1OC	-1.1	-0.3	5.2	-1.4	2.3	0.0	.
Cc1ccc(-c2ccccc2NC(=O)CS(=O)CC(=O)Nc2ccc(C)c(Cl)c2)o1 (stereo unspecified)	-0.2	85.3*	22.0	3.8	3.2	44.6*	8.0
O=C(Nc1ccc2ncccc2c1)c1ccccc1	-2.9	0.7	-6.8	6.0	-9.7	-3.2	.
CN(C)c1ccnc(SCc2ccccc2Cl)c1C#N	-6.7	34.7*	6.4	7.1	0.4	-2.2	23.2
Cc1nn(-c2ccccc2)c(/N=C/c2ccccc2O)c1-c1ccccc1	-0.5	34.5*	2.9	7.6	2.0	2.3	10.4
O=C(O)CN1C(=O)/C(=C\c2cc(Br)ccc2OCc2ccccc2F)SC1=S	6.7	52.3*	4.2	4.7	31.1*	0.0	67.3*
O=C(O)CN1C(=O)/C(=C\c2cc(Br)ccc2OCc2ccccc2Cl)SC1=S	3.0	45.1*	2.1	8.5	24.2	-2.1	74.6*
O=C(O)CSc1cc(C(=O)c2ccccc2O)cn2c(=O)c3c(-c4ccccc4)csc3nc12	-9.3	64.5*	-4.7	8.3	-13.5	-43.6	72.2*
COc1ccc(-n2ncc3c(=O)n(CC(=O)NC(C)C)cnc32)cc1	-0.7	35.6*	5.0	-0.7	4.5	-0.7	2.2
O=C(Nc1ncc(Cc2ccccc2)s1)C1=NCCN1	1.7	9.3	3.4	6.8	-4.6	1.6	.
O=C(O)c1cc(N/N=C/c2ccc(N3CCOCC3)s2)ccc1Cl	15.9	73.9*	1.2	8.9	16.0	-2.9	18.9
CC1(C(=O)OCC(=O)NNC(=O)COc2ccc(Cl)cc2)CC1(Cl)Cl (stereo unspecified)	0.6	9.7	12.7	0.6	11.2	-2.7	.
S=c1[nH]nc(C2COc3ccccc3O2)o1 (stereo unspecified)	-1.9	44.3*	3.0	-6.0	-3.9	-4.3	4.5
Cn1c(NC(=O)Cc2cccc3ccccc23)cc(=O)n(C)c1=O	0.8	-3.1	-0.1	3.4	4.3	0.0	.
Cc1ccc(NC(=O)N/C=C/c2ccccc2)cc1	-9.9	39.4*	0.0	-8.0	-0.8	-12.2	-0.4
CN=c1scc(-c2cccs2)n1/N=C/c1ccc(O)c(O)c1O	2.4	51.4*	-1.6	-4.3	12.2	31.1*	65.2*
C[C@]12CC[C@H](O)CC1=C[C@H](O)C1C2CC[C@@]2(C)C1CC[C@@]2(O)C#Cc1ccc(CN)cc1 (stereo partly specified)	.	.	-3.1	-6.5	0.7	.	.
COc1ccc(C2C(C)C(=O)C(C)C(c3ccc(OC)cc3)N2N=O)cc1 (stereo unspecified)	.	.	5.4	-3.9	5.8	.	.
Cn1c(=N)n(CC(=O)c2ccc(Br)cc2)c2ccccc21	16.6	34.5*	1.7	-6.5	0.7	32.0*	5.6
O=C(COC(=O)c1ccc2[nH]c3c(c2c1)CCCC3)Nc1ccc(Cl)cc1Cl	1.3	5.5	-1.9	3.9	25.3	6.4	.
COc1ccc2[nH]c3c(c2c1)CCN1C(=O)C(CC(=O)NCCc2ccccn2)C[C@H](C(=O)N2CCOCC2)[C@@]31CCC1CCCC1 (stereo partly specified)	.	4.6	1.9	7.2	2.4	.	.
Cc1ccc(C)n1/N=C1/NC(=O)CS1	1.3	39.5*	2.2	21.3	38.9*	-8.6	17.7
SMILES	Fam108B inh	pPAFAH inh	PAFAH1B2 inh	PAFAH1B3 FP inh	PAFAH2 FP inh	PME-1 primary	pPAFAH FP conf
CCOC(=O)N1CCN(C(=O)CCN2C(=O)COc3ccc(C)cc32)CC1	1.3	77.5*	-0.3	-1.8	-1.4	2.8	-4.9
CC(C)=CCc1c(O)c(CC=C(C)C)c2c(c1O)-c1cc(O)c(O)cc1CC2	2.0	76.4*	.	.	.	10.9	56.2*
COc1cccc(NC(=O)CN(C)C(=O)c2cccc(NS(=O)(=O)c3ccccc3)c2)c1	.	19.6	7.1	10.4	1.7	2.4	.
Cc1ccc(C)c(N2CCN(S(=O)(=O)c3ccc4c(c3)NC(=O)CS4)CC2)c1	-10.4	3.1	1.4	2.2	-1.4	-7.4	.
CCOC(=O)Cn1c(=O)oc2cc(S(=O)(=O)Nc3ccc(N(CC)CC)cc3C)ccc21	3.6	54.6*	5.2	-2.4	2.0	0.2	52.8*
Cc1ccc(C(=O)N2CCCC(CCC(=O)N3CCN(c4ccccn4)CC3)C2)cc1C (stereo unspecified)	-3.1	34.9*	-2.0	5.3	2.8	1.0	22.2
CCOc1ccc(-n2c(C)cc(/C=N/Nc3nc(C)cc(=O)[nH]3)c2C)cc1	2.5	42.7*	-2.1	1.9	5.3	-1.6	84.9*
O=C(COC(=O)c1cccnc1Cl)Nc1cccc(S(=O)(=O)N2CCCCC2)c1	1.1	0.6	8.1	-4.3	27.3	4.0	.
CCOC(=O)c1c(C)n(-c2ccc(C)cc2)c2ccc(OCC(O)CNCC3CCCO3)cc12 (stereo unspecified)	-3.4	71.4*	5.2	5.0	-1.4	3.4	69.5*
CN=c1scc(C)n1/N=C/c1ccc(O)c(O)c1O	-2.2	60.1*	-1.2	7.8	5.2	-14.4	8.9
CCCCCC(=O)Nc1nc(C)c(-c2csc(Nc3cc(OC)ccc3OC)n2)s1	12.6	39.6*	8.8	14.8	7.7	26.1	28.7*
Cc1ccc(-c2ccccc2NC(=O)CCl)o1	-3.4	-0.9	7.4	11.8	-1.3	0.2	.
COc1ccc(S(=O)(=O)O)cc1P(=O)(c1ccccc1)c1ccccc1	-1.0	5.6	3.0	1.1	19.9	-2.6	.
COc1cc(CNc2ccc(O)cc2)cc(Br)c1OCc1ccccc1	12.9	34.9*	8.3	4.6	9.8	16.2	13.2
CS(=O)(=O)c1ccc(C(=O)OCC(=O)NC2CCS(=O)(=O)C2)cc1[N+](=O)[O-] (stereo unspecified)	-6.8	3.5	-1.2	14.6	3.2	-4.5	.
CC(=O)OCCNc1cc(SCc2ccco2)c2nonc2c1[N+](=O)[O-]	10.5	57.8*	-2.8	7.5	11.4	1.1	6.5
O=C(C[C@@H]1C/C=C\CC[C@H](Cc2ccc(F)cc2)C(=O)OC[C@@H]2CCCN2C1=O)NCCO	.	1.4	6.4	2.7	-1.6	.	.
N#Cc1ccc(OS(=O)(=O)c2ccc(-c3ccon3)s2)cc1	-0.6	11.7	14.9	6.5	0.6	-11.2	.

Assay outcomes as filed in PubChem BioAssay.
